Source: PubChem
Only some compounds are listed: those with a hit (about 3.6% of all), similar ones and a draw of the others.
D1 PAM = Potentiators of Human D1 Dopamine Receptor: qHTS | D(1A) dopamine receptor (Homo sapiens), P21728 | HEK293 TREx D1 cells, calcium flux, dopamine EC20 potentiation | potentiation, % at 10 µM | hit rate 0.036% among 360,000 | AID 504651, 2011; in the data active = potentiation above about 30%; note: 0% is about no effect
Target sequence (P21728 whole entry, looked up): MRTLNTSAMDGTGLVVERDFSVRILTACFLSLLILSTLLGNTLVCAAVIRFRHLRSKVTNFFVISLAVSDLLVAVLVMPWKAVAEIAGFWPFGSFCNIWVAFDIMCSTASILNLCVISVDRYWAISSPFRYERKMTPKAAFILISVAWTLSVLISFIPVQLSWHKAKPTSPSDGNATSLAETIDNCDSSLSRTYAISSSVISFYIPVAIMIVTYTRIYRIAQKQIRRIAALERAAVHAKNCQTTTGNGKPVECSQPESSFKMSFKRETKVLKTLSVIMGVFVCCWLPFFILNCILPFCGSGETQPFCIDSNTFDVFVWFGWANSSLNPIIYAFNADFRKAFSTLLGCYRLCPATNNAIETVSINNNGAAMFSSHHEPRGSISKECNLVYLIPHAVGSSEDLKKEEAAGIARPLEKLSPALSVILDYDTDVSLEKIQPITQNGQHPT
TRHR PAM = qHTS for Small Molecule Agonists and Allosteric Enhancers of Human TRH Receptor: Primary Screen for Enhancers; Thyrotropin-releasing hormone receptor (Homo sapiens), P34981; hit rate 0.66% among 360,000; TRHR cells, fluo-8 calcium fluorescence, EC20 TRH enhancement; enhancement, % at 2 µM; in the data active = enhancement above about 30%; note: 0% is about no effect
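TRHR-expressing cells loaded with fluo-8 calcium dye were read kinetically (ex 480/em 530) during compound addition, then stimulated with an EC20 of TRH (10 nM final). Enhancement of the Gq-mediated intracellular calcium response was scored.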
TRHR ag = qHTS for Small Molecule Agonists and Allosteric Enhancers of Human TRH Receptor: Primary Screen for Agonists; AID 493084, 2011; Thyrotropin-releasing hormone receptor (Homo sapiens), P34981; TRHR cells, calcium flux fluo-8, FDSS agonist mode; hit rate 0.18% among 360,000; activation, % at 2 µM; note: 0% is about no effect
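Agonist-mode FDSS calcium read (Ex 480/Em 530, 1 s cycles) in 1536-well TRHR cells with fluo-8 dye, after 10-cycle baseline and 23 nL compound addition; TRH at EC20 (10 nM final) added afterwards for the enhancer phase.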
LDHA block = qHTS assay for inhibitors of human lactate dehydrogenase. purified LDHA, NADH/diaphorase-resazurin fluorescence; hits give low values. activity change, % (values are at about 110 or 230 µM). hit rate 0.15% among 480,000. AID 1347041, 2019; in the data active = activity change below about -30%;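 note: plate controls were DMSO wells for no effect and wells without enzyme for full effect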
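Resorufin fluorescence (ex540/em590), read at 0 and 20 min after diaphorase/resazurin addition, reports the NADH left after a 5 min room-temperature reaction of 2 nM human LDH5 with 0.06 mM NADH and 0.2 mM pyruvate.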
D1 agonist = Allosteric Agonists of the Human D1 Dopamine Receptor: qHTS. D(1A) dopamine receptor (Homo sapiens), P21728. HEK293 T-REx D1 cells, calcium flux, agonist mode. activation, % at 2 µM. hit rate 1% among 360,000. AID 504660, 2011; note: 0% is about no effect
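Inducible HEK293 T-REx D1 cells, force-coupled to calcium signalling, were plated at 4000 cells/well with tetracycline and held overnight at 30 C. After no-wash calcium dye loading, compound-evoked calcium rise over 180 s flagged agonists.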
D1 antag = Antagonist of Human D 1 Dopamine Receptor: qHTS | D(1A) dopamine receptor (Homo sapiens), P21728 | HEK293 TREx D1 cells, calcium flux, dopamine EC80; hits give low values | activity change, negative = inhibition, % at 10 µM | hit rate 3.2% among 360,000 | AID 504652, 2011; in the data active = activity change below about -30%; note: % is set by controls: 0 for no effect and ±100 for the full control effect
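HEK293 T-REx cells expressing inducible, force-coupled D1 receptor; no-wash Ca dye, 30–90 min RT. Cmpd → 180 s read at 1 Hz → EC80 DA → 180 s read.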
* = called active by the depositor; x = no result shown. Cut-off read from the data, not from the text of the source, unless noted: active = activation above about 30%; inactive = the rest.

SMILES	D1 PAM	TRHR PAM	TRHR ag	LDHA block	D1 agonist	D1 antag
Cc1nn(C)c(C(=O)NC(=S)Nc2ccccc2O)c1Cl	-8.2	-0.1	-0.1	-2.6	1.9	-40.7*
O=C(O)c1cnc(-c2ccccc2)nc1Sc1ccccc1	1.9	6.5	-0.1	-39.7*	-0.2	39.6
COc1ccc(OC)c(S(=O)(=O)n2nc(C)c(S(=O)(=O)N(C)c3ccccc3)c2C)c1	x	x	x	6.7	x	x
O=C(NCc1ccncc1)c1c(F)c(F)c(F)c(F)c1F	1.3	3.2	0.8	3.5	4.6	-17.6
CN(C)CC/C=C1\c2ccccc2Sc2ccc(Cl)cc21	-3.0	-0.9	0.6	-2.7	22.4	-81.9*
C/C=C/c1ccc(OCC(=O)Nc2ccc(C(N)=O)cc2)c(OC)c1	-7.2	-1.4	-1.1	-12.9	0.6	-53.4*
Cc1nc(-c2cccc(NC(=O)COc3ccc(Cl)cc3)c2)cs1	-17.5	-3.5	-0.2	-0.6	14.0	-43.6*
COc1ccc(OCCCSc2ncccn2)cc1	-5.7	-3.0	-0.2	-6.1	3.3	-10.2
Cc1ccc(-n2nnc(C(=O)NC(C)C)c2N)cc1	x	x	x	6.2	x	x
CC(=O)Nc1ccc(NC(=O)C(C)Sc2nc3ccc(Cl)cc3c(=O)n2CC(C)C)cc1 (stereo unspecified)	x	x	x	-2.3	x	x
CN(C(=S)NC(=O)/C=C/c1ccc(F)cc1)C1CCCCC1	1.9	0.5	0.1	-2.4	0.9	-4.7
COc1ccc(S(=O)(=O)Nc2nc3ccccc3nc2Nc2cccc(F)c2)cc1	x	x	x	-6.2	x	x
Cc1ccccc1CNS(=O)(=O)c1ccc2c(c1)OCCO2	-9.6	11.2	-0.4	-10.6	20.4	-32.4*
COc1ccc(CCC(=O)Nc2cccc(S(=O)(=O)N3CCCCCC3)c2)cc1OC	-4.2	-6.9	0.0	-16.5	9.7	-30.8*
CC(=O)N1CCC(N(C(=O)Nc2ccc(C)c(F)c2)C(C)C)CC1	1.9	-0.6	-0.3	-7.3	-2.1	-48.0*
COc1ccc2cc(C(c3nnnn3C(C)(C)C)N3CCc4ccccc4C3)c(=O)[nH]c2c1 (stereo unspecified)	-2.4	10.9	-0.2	x	-0.4	-45.0*
CCN1CCCC1CNC(=O)c1nc(-c2ccc3cc[nH]c3c2)no1 (stereo unspecified)	x	x	x	-1.6	x	x
C/C(=N/NC(=O)c1ccc2c(c1)OCO2)c1ccc(Br)s1	-1.8	-7.9	-0.9	-33.3*	0.5	10.2
COc1ccc(C(=O)N(C)CCCNC(=O)c2nc3ccccc3c(=O)[nH]2)cc1OC	x	x	x	6.4	x	x
O=C(Nc1nc2c(s1)CCCC2)c1ccc(N2C(=O)CCC2=O)cc1	-7.1	25.2	0.1	-11.0	2.9	-71.0*
O=C(NCCc1ccccc1F)C1CCCN1S(=O)(=O)c1ccc2ccccc2c1 (stereo unspecified)	-15.3	-0.8	-0.1	1.5	40.8*	-52.9*
CC(=O)c1c(-c2ccccc2)nc2n(CCN3CCOCC3)c3ccccc3n12	x	x	x	9.8	x	x
Cc1ccc(-c2noc(CCCC(=O)Nc3cccnc3)n2)cc1	-2.7	-12.2	-0.6	-7.1	19.8	-33.6*
CCOC(=O)c1cccnc1SCC(=O)N(C)c1ccccc1	1.1	2.8	-0.3	-14.1	5.4	-44.1*
CCc1nnc(NC(=O)c2ccc(OC)cc2OC)s1	-2.7	1.6	0.3	-8.6	3.0	-30.2*
SMILES	D1 PAM	TRHR PAM	TRHR ag	LDHA block	D1 agonist	D1 antag
O=C(COC(=O)CNC(=O)c1cccc([N+](=O)[O-])c1)Nc1ccccc1OC(F)F	1.7	33.7*	-0.6	0.2	4.3	-7.8
CC(C)OC(=O)CN1C(=O)S/C(=C/c2ccc(N3CCCCC3)o2)C1=O	-7.0	2.6	26.9	15.8	60.9*	1.9
O=C(O)C(=O)N1CCOCC1	x	x	x	8.6	x	x
O=C(NCCCCNC(=O)C(c1ccccc1)c1ccccc1)C(c1ccccc1)c1ccccc1	x	x	x	3.5	x	x
Cc1ccc(N=C2NC(=O)/C(=C/C=C/c3ccco3)S2)cc1	-5.5	7.7	0.2	4.9	2.0	-7.1
COc1ccc(C(NC(=O)CSc2ccc3c(c2)OCCCO3)c2ccccc2)cc1 (stereo unspecified)	x	x	x	6.4	x	x
Cc1ncc(CN2CCCC(C(=O)Nc3ccc(-c4cccc(F)c4)cc3)C2)n1C (stereo unspecified)	-12.8	-0.4	0.6	-3.8	15.6	-31.6*
O=c1nc(-c2ccc(Cl)cc2)c2cc(Cl)ccc2[nH]1	x	x	x	-2.0	x	x
Cc1ccc(S(=O)(=O)NCC2CCC(C(=O)NCc3cccnc3)CC2)cc1 (stereo unspecified)	-7.0	-2.4	0.0	-11.0	2.1	-32.1*
O=C(O)CC1S/C(=N/N=C/C2CC=CCC2)NC1=O (stereo unspecified)	-5.8	6.1	0.5	-2.3	2.4	-34.5*
Cc1noc(C)c1S(=O)(=O)Nc1cccc(CO)c1	-5.3	0.0	0.5	-2.6	2.7	-31.4*
CC(=O)c1cccc(NC(=O)NNC(=O)CCC(=O)Nc2ccc(C)c(C)c2)c1	-3.3	7.4	0.4	-1.9	8.8	-15.7
COc1ccccc1CNN	0.5	33.1*	0.0	1.4	1.5	12.0
CCS(=O)(=O)N1CCN(c2ccc([N+](=O)[O-])c(NC(C)c3ccccc3)c2)CC1 (stereo unspecified)	-0.6	1.4	-0.3	-0.4	-1.8	1.6
Cc1ccc(NC(=O)COC(=O)CNC(=O)C2CCCCC2)cc1S(=O)(=O)N(C)C	x	x	x	-18.7	x	x
S=C(NCc1ccco1)Nc1ccc(Cl)cc1	-5.4	-0.9	0.8	-3.0	21.1	-31.0*
